SARS PLpro yeast – inhibitors of SARS-CoV papain-like protease in yeast; actives 0.19% (n = 330,000); Potency, µM (doses to about 32.9 µM), for inactives: at the top dose activity, positive = growth rescue, most hits filed as activators; AID 485353; S. cerevisiae expressing SARS-CoV PLpro, growth rescue; calls by dose curve; further: 0% is about no effect; nearly all actives have a fitted effect of over 55% in size
AmpC no deterg – blocks E. coli AmpC beta-lactamase in detergent-free assay | P00811 | AID 485341 | Potency, µM (titrated, usually from 57.1 µM), for inactives: at the top dose activity change, negative = inhibition, actives largely listed as inhibitors | AmpC nitrocefin hydrolysis, absorbance 480 nm, 0.0001% Triton | actives 0.52% (n = 330,000);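 further: plate controls were no compound for no effect and no enzyme for full effect; nearly all actives have a fitted effect of over 20% in size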
Target sequence (P00811 whole entry, looked up): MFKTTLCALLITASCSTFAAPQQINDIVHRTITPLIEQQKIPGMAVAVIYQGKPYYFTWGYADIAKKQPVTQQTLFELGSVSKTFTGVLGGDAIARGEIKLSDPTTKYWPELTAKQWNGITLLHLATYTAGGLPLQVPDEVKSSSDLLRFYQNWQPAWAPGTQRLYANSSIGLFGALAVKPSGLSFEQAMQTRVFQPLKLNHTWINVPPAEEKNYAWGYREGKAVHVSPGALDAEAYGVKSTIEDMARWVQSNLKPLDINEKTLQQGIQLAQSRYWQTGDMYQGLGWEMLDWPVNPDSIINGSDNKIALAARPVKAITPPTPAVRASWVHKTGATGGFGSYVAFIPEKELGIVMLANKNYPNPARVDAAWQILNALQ
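20 mM phosphate pH 7.0 + 0.01% (detergent screen) or 0.0001% Triton X-100; 5.3 nM AmpC reagent; cpd preinc 15 min RT; nitrocefin (800 uM stock) to start; A480 q20 s × 4 min; Activity was normalised to no-enzyme and no-compound control wells.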
Vaccinia mCherry – inhibitors of vaccinia virus infection (mCherry reporter signal); Vaccinia virus mCherry reporter infection, fluorescence; Potency, µM (doses to about 36.5 µM), inactives show top-dose activity change, negative = inhibition, actives largely listed as inhibitors; actives 0.63% (n = 310,000); AID 720579; calls by dose curve; tested in A549 cells; further: on the % scale 0 is the no-effect control and ±100 the full control effect; nearly all actives have a fitted effect of over 35% in size
AmpC detergent – blocks E. coli AmpC beta-lactamase in detergent assay; P00811; AmpC hydrolysis of nitrocefin, absorbance 480 nm, 0.01% Triton; Potency, µM (titrated, usually from 114 µM), inactives show at the top dose activity change, negative = inhibition, usual class: inhibitors; actives 0.041% (n = 370,000); AID 485294;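 further: 0% = no-compound wells and -100% = no-enzyme wells; nearly all actives have a fitted effect of over 25% in size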
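AmpC (5.3 nM in the dispensed reagent) in 20 mM phosphate pH 7.0 with 0.01% (detergent screen) or 0.0001% Triton X-100 was preincubated with compounds for 15 min at room temperature. Nitrocefin was then added from an 800 uM solution, and hydrolysis was followed at 480 nm.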
VACV Venus inh – vaccinia inhibition (Venus reporter). Vaccinia virus Venus reporter expression, fluorescence. Potency, µM (titrated, usually from 36.5 µM), for the others: top-dose activity change, negative = inhibition, hits mostly inhibitors. actives 0.46% (n = 330,000). AID 720580; calls by dose curve; tested in A549 cells; further: on the % scale 0 is the no-effect control and ±100 the full control effect; nearly all actives have a fitted effect of over 30% in size
AMA1 RON2 block – AMA1-RON2 (P. falciparum) interaction inhibition; AlphaScreen AMA1-biotinylated RON2 peptide binding; Potency, µM (titrated, usually from 58.2 µM), inactives show at the highest dose activity change, negative = inhibition, actives largely listed as inhibitors; actives 0.2% (n = 360,000); AID 720542;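 further: 0% = vehicle wells and -100% = peptide control; nearly all actives have a fitted effect of over 45% in size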
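AMA1 (3D7) with his tag at 25 nM final met compounds first, then biotinylated RON2 peptide at 25 nM; detection used donor plus acceptor beads, 10 µg/mL apiece, read by AlphaScreen after 30 min at room temperature.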
The depositor's hits bear a star; i = inactive; u = inconclusive; x = no result shown; + = active, no number; ! = a repeat was not active. A selection: hits, their analogues and other compounds. The true share with any hit is near 1.3%. Unless noted, the call rests on the fitted dose curve; in most records, active means well fitted curve in the direction sought with a large enough effect; inconclusive means small, poorly fitted or top-dose-only effect, or another doubt; inactive means no such curve, though single readings can be large; an effect the other way counts as inactive or inconclusive. Potency means the concentration at half of the fitted maximal effect.

SMILES	SARS PLpro yeast	AmpC no deterg	Vaccinia mCherry	AmpC detergent	VACV Venus inh	AMA1 RON2 block
CCN1CCCc2cc(CN(CCN3CCOCC3)C(=S)Nc3ccc(C)cc3)ccc21	0%	155%	-9%	10%	-2%	-18%
Cc1cnc(-n2ncc(C(=O)NCC(C)(C)N3CCOCC3)c2C(C)C)nc1-c1ccc(F)cc1	x	x	-17%	x	-15%	x
COC(=O)c1sccc1S(=O)(=O)N1CCC(n2c(CC3CCCC3)nc3cccnc32)CC1	x	x	-11%	x	-5%	x
CCN(CC)C(=O)C1=C(C)N(CCCOC)C(=O)C(CC(=O)NCCCN(C)C)C1 (stereo not given)	x	x	i	x	-9%	8%
CC(NC(=S)Nc1ccccc1OC(F)F)C(C)(C)C (stereo not given)	11µM*	-13%	-5%	6%	-5%	-1%
CCc1cc(=O)oc2cc(C)c(CN3CCCC(C)C3)c(O)c12 (stereo not given)	3%	-58%	x	-10%	x	19µM*
CCOc1ccc(N2CC(NC(=O)c3cccc4ccccc34)CC2=O)cc1 (stereo not given)	-6%	32µM*	u	u	-6%	11%
O=c1cnnc(N/N=C/c2ccccn2)[nH]1	u	-12%	2.2µM*	-1%	-20%	-4%
Cc1ccc(C2=NN(C(=O)c3cccs3)C(c3ccccc3O)C2)cc1 (stereo not given)	0%	7.9µM*	-1%	-4%	11%	-2%
O=C(Cn1c(=O)oc2cc(S(=O)(=O)N3CCCC3)ccc21)NC1CCCc2ccccc21 (stereo not given)	3%	10µM*	15%	u	-4%	8%
COCC(=O)Nc1cc(C(=O)NC2CCc3ccccc32)c2c(c1)nc(-c1ccncc1)n2C (stereo not given)	x	x	2%	x	16%	x
CC(C)c1c(C(=O)N(C)C2CCN(C)CC2)cnn1-c1nccc(-c2ccco2)n1	x	x	i	x	-9%	x
COc1ccc(C(=O)C(CCC(CNC(C)(C)C)C(=O)c2ccc(OC)cc2)CNC(C)(C)C)cc1 (stereo not given)	-33%	-20%	13µM*	-15%	11µM*	0%
Cc1ccc(-c2nn(-c3ccccc3)cc2C=C2SC(=S)N(CCS(=O)(=O)O)C2=O)cc1	x	x	-2%	x	-14%	32µM*
CC(C)n1cnc2c(N(C)c3ccccc3)nc(N(CCN(C)C)Cc3ccccc3)nc21	0%	262%	u	-6%	13µM*	u
C[C@@H]1C[C@@H]2OC(=O)[C@]3(C)[C@H]2[C@@H](OC3(C)O)[C@]2(C)C(=O)C=C[C@H]12 (stereo not given in full)	-1%	-17%	-13%	-3%	u	-1%
COc1cc(CN2CCC(C(=O)NC(c3ccc(F)cc3)c3ccc4ccccc4n3)CC2)cc(OC)c1 (stereo not given)	x	x	u	x	14µM*	-13%
O=C(c1cccs1)N1N=C(c2ccccc2)CC1c1ccccc1O (stereo not given)	0%	16µM*	-11%	8%	u	1%
Nc1ccc2nc(-c3cccnc3)[nH]c2c1	-14%	-9%	-19%	-11%	-12%	-24%
COc1ccc(-c2csc(N)n2)cc1	-56%	-9%	14µM*	u	u	2%
COc1ccccc1NC(=O)CNC(=O)Cn1c(C)cc2ccccc2c1=O	5%	12%	-12%	-2%	-17%	19%
C=CC[C@@H](CC(=O)N(CCO)Cc1ccccc1)C(=O)N[C@@H](COC(=O)[C@@H](CC=C)Cc1ccc(F)cc1)Cc1c[nH]c2ccccc12	1%	42%	u	x	10µM*	-13%
CCOc1ccc(C(C)=O)cc1COC(=O)CNC(=O)C12CC3CC(CC(C3)C1)C2	-14%	22%	-9%	x	-16%	1%
Nc1ccc(C(=O)C(=O)c2ccc(N)cc2)cc1	-1%	-13%	i	u	-18%	13%
COc1cc(/C=N/NC(=O)C23CC4CC(CC(C4)C2)C3)cc(Br)c1O	4%	28µM*	-24%	2%	-5%	26%
SMILES	SARS PLpro yeast	AmpC no deterg	Vaccinia mCherry	AmpC detergent	VACV Venus inh	AMA1 RON2 block
Cc1ncc2c(c1CNC(=O)c1cncs1)CCN(C(=O)c1ccc(C(F)(F)F)cc1)C2	x	x	-7%	x	-1%	x
C/C(=N\NC(N)=S)C1C2C3CC4C5CC(C42)C1C53 (stereo not given)	-12%	-22%	11µM*	7%	u	-4%
CCN(CC)c1ccc(C(=C2C=CC(=[N+](CC)CC)C=C2)c2ccccc2)cc1	x	x	u	x	2µM*	11µM*
CC(C)(CO)NC(=O)c1cnn(-c2ncc3c(n2)-c2ccccc2CC3)c1C1CC1	x	x	-14%	x	-8%	x
O=C1C(c2ccccc2)=[N+]([O-])c2ccccc21	1%	-7%	-24%	u	-21%	13µM*
CSc1ccc(/C=C2\C=Cc3ccccc32)cc1	x	x	16%	x	-4%	x
COc1ccccc1/C=C/C(=O)c1ccccc1	-7%	-27%	i	-5%	-10%	1%
CCn1nc(/C=C/c2ccccc2)nc2c(=O)n(C)c(=O)nc1-2	0%	-27%	2.5µM*	-6%	2.8µM*	11%
O=C(NCc1ccc2c(c1)OCO2)c1ccncc1	16µM*	-7%	x	-4%	x	-6%
CC(=O)Nc1ccc(S(=O)(=O)NC2CCCCCC2)cc1	5%	-15%	-27%	-5%	-15%	5%
COc1ccc(OC)c(S(=O)(=O)N2CCN(c3ccccc3)CC2)c1	-14%	-8%	x	u	x	-2%
COc1ccc(OC)c(N(CC(=O)NN=C2CCN(C)CC2)S(=O)(=O)c2ccccc2)c1	2%	-37%	i	-2%	-12%	2%
C=C1C(=O)O[C@@H]2C[C@@H](C)[C@@H]3C=CC(=O)[C@@]3(C)[C@@H](O)[C@H]12	0%	-15%	u	1%	10µM*!	10%
COc1ccc(CNC(=O)c2cnn(-c3nccc(-c4ccco4)n3)c2C)cc1OC	x	x	u	x	-14%	x
Cc1ccc(CN2CCOc3ccc(C(C)(O)COc4ccccc4)cc3C2)o1 (stereo not given)	x	x	-9%	x	7%	x
O=C(Nc1ccc(N2CCOCC2)c(Cl)c1)c1ccc([N+](=O)[O-])o1	-5%	-9%	u	-1%	u	-9%
CC1CCc2c(sc3nc(C4CC4)nc(N4CCN(C(=O)c5ccco5)CC4)c23)C1 (stereo not given)	x	x	14µM*	x	u	-25%
CCN(CC)S(=O)(=O)c1cccc(-c2nnc(SCc3nc4ccccc4s3)o2)c1	8%	-2%	x	-1%	28µM*	7%
Cc1cc(C)n(CCC(=O)N/N=C/c2ccccc2O)n1	16%	3%	u	-3%	u	107%
Cc1ccccc1-c1nc(CN2CCC(C(=O)N3CCC(C(N)=O)CC3)CC2)c(C)o1	2%	11µM*	i	u	-5%	4%
CCCCCCCNC(=O)C1(CC2CC(c3cccc(Br)c3)=NO2)CCNCC1 (stereo not given)	-1%	169%	u	u	11µM*	-9%
Cc1cnc(-n2ncc(C(=O)NCc3ccncc3)c2C(C)C)nc1-c1ccc(F)cc1	x	x	-22%	x	-17%	x
COc1ccc(Cl)cc1C(=O)NNC(=O)c1[nH]c(C)c(C(C)=O)c1C	14%	10µM*	i	x	-10%	43%
